Screening results (PubChem BioAssay)
An excerpt weighted towards active compounds, which were near 3.3% of everything screened.
BoNT-A LC inh2: blocks Botulinum neurotoxin A light chain protease. inhibition, % at 10 µM. multiplex microsphere protease substrate cleavage, flow cytometry. actives 0.17% (n = 360,000)
MazF activator: increases E. coli MazEF RNase cleavage of RNA | P0AE70 | FAM/BHQ RNA-DNA oligo cleavage fluorescence, 5 h | activation, % at 20 µM | actives 0.32% (n = 350,000); in the data active means activation above about 50%
Anthrax LF inh2: inhibitors of Bacillus anthracis lethal factor protease | P15917 | multiplex microsphere protease cleavage assay, LF | inhibition, % at 10 µM | actives 0.12% (n = 360,000) | AID 588501
Target sequence (P15917 whole entry, looked up): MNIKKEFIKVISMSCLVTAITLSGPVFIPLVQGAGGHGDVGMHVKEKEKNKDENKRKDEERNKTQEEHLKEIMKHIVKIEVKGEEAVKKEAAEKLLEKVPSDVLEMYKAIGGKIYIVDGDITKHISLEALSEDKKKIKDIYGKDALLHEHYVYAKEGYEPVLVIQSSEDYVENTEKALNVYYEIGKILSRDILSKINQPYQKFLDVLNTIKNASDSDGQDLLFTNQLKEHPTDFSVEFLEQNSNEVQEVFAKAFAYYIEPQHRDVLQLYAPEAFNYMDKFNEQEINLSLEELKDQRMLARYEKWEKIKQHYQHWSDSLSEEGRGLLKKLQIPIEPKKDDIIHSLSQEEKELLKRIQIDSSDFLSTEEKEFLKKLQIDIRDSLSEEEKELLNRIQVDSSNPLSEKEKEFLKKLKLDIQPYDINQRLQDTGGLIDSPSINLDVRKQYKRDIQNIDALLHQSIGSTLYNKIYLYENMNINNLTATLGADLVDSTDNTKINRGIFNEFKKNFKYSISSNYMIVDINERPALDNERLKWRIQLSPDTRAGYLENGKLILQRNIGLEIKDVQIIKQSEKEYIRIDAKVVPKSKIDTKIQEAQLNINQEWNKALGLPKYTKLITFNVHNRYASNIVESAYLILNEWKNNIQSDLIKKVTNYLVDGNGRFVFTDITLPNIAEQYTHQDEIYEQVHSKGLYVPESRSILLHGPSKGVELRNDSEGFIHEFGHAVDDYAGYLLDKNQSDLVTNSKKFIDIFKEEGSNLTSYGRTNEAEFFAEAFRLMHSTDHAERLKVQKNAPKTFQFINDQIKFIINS
Autofluor counter: compound fluorescence in toxin protease inhibitor counterscreen; fluorescence intensity (test concentration not listed); actives 3.1% (n = 360,000); compound autofluorescence counterscreen, microsphere flow cytometry; hits give high values; in the data active means fluorescence intensity above about 16000; inconclusive means no clear call, values can overlap the other calls
SSB-PriA inh: inhibitors of Klebsiella pneumoniae PriA binding to SSB C-terminal tail | inhibition, % at 33 µM | actives 0.6% (n = 430,000) | AID 1272365 | AlphaScreen SSBct-PriA binding, biotinylated peptide; in the data active means inhibition mostly above about 37%, no sharp cut-off; inactive means mostly below about 20%
BoNT F protease: BoNT F light chain protease inhibition; Multiplex microsphere protease cleavage assay, flow cytometry; inhibition, % at 10 µM; actives 0.22% (n = 360,000); in the data active means inhibition above about 35%, passing the limit was not always enough; inconclusive means no clear call, values can overlap the other calls
Each line names hits and unclear results; the compound was inactive in the other large screens; ! = a repeat was not active. Unless noted, no stated cut-off is given here; in the data, active means inhibition above about 30%; inconclusive means no clear call, values can overlap the other calls; inactive means below that.

CN(C)C(=O)c1ccc(-c2n[nH]c(=O)c3ccccc23)cc1	none (no result: SSB-PriA inh)
Cc1nc(-c2cccs2)sc1CNC(=O)CCSc1ccccc1	none (no result: BoNT-A LC inh2, MazF activator, Anthrax LF inh2, Autofluor counter, BoNT F protease)
O=C(Nc1ccc2c(c1)N(C(=O)C1CCCO1)CC2)C1CCCC1 (centres undefined)	none (no result: BoNT-A LC inh2, MazF activator, Anthrax LF inh2, Autofluor counter, BoNT F protease)
O=C(NCc1ccccn1)Nc1cc(Cl)ccc1Cl	none
C=CCOC(=O)C1=C(C)Nc2nnnn2C1c1cccs1 (centres undefined)	Autofluor counter 17729
CN(C)C(=O)CSc1nnc(CCN)o1	Autofluor counter 22720
O=C1/C(=N\S(=O)(=O)c2cccs2)C([n+]2cccc(Cc3ccccc3)c2)=C([O-])c2ccccc21	MazF activator 271.0 (no result: BoNT-A LC inh2, Anthrax LF inh2, Autofluor counter, SSB-PriA inh, BoNT F protease)
Cc1cc(NC(=O)CSc2nc3ccccc3c(=O)n2CCCC(=O)NCc2ccccc2)n[nH]1	Autofluor counter 16651
CO[C@@H](CNC(=O)c1cc(C)on1)c1ccccc1C	none (no result: BoNT-A LC inh2, MazF activator, Anthrax LF inh2, Autofluor counter, BoNT F protease)
COc1ccc(OCC(=O)Nc2cccc(OC)c2)cc1	Autofluor counter 17719
CS(=O)(=O)c1ccc2nc(NC(=O)Cc3csc(NC(=O)c4ccc5c(c4)OCO5)n3)sc2c1	none (no result: BoNT-A LC inh2, MazF activator, Anthrax LF inh2, Autofluor counter, BoNT F protease)
COc1ccc(/C=C2\CCOC2=O)cc1	none
O=C(CSc1nnc(-c2cccs2)n1-c1ccccc1)N1CCCc2ccccc21	none
CCSc1nnc([C@@H](N)Cc2c[nH]c3ccccc23)o1	none
COC(=O)COc1cccc(NC(=O)c2ccccc2)c1	BoNT-A LC inh2 inconclusive, Autofluor counter 24578
CN(C)S(=O)(=O)c1ccc2nc(NC(=O)c3cccs3)sc2c1	Autofluor counter 21214
COC(=O)c1ccccc1NC(=O)c1cc2nc(C3CC3)cc(C(F)(F)F)n2n1	Autofluor counter 21329
CCc1nnc(NC(=O)CSc2nnc(-c3ccccc3O)n2CC)s1	Autofluor counter 25104
O=C(Nc1ccccn1)C(=O)Nc1ccccn1	none
O=C(c1nc2ccccc2s1)N1CCC(c2ccc3c(c2)OCO3)C1 (centres undefined)	none (no result: BoNT-A LC inh2, MazF activator, Anthrax LF inh2, Autofluor counter, BoNT F protease)
Cc1ccc(N/C(N)=N/c2nc(CSc3ccc(C)cc3)cc(=O)[nH]2)cc1	Autofluor counter 23020 (no result: SSB-PriA inh)
COc1ccc(CCNC(=O)C2CC(=O)N(C3CCCCCCC3)C2)cc1OC (centres undefined)	Autofluor counter 24165
CCCn1c(SCC(=O)N2CCCC2)nc2c1c(=O)n(C)c(=O)n2C	BoNT-A LC inh2 inconclusive, Autofluor counter 22149
CC(C)c1nc(-c2ccc(N3CCN(C(=O)CSc4ccc(F)cc4)CC3)nc2)no1	none (no result: BoNT-A LC inh2, MazF activator, Anthrax LF inh2, Autofluor counter, BoNT F protease)
N[C@@H](Cc1c[nH]c2ccccc12)c1nnc(SCc2ccccc2F)o1	Autofluor counter 22370
CCC1(C)Cc2c(sc3c2c(=O)n(C)c2nnc(SCC(=O)c4ccccc4)n32)CO1 (centres undefined)	Autofluor counter 20408
Cc1ccc(-c2noc(CCCC(=O)N3CCOCC3)n2)cc1	Autofluor counter 20543
COc1ccc2cc(C(=O)N/N=C/c3sc4ccccc4c3O)ccc2c1	BoNT-A LC inh2 34 (no result: SSB-PriA inh)
CCCCn1c(SCC(=O)N2CCCCC2)nc2cc(S(N)(=O)=O)ccc21	Autofluor counter 19717
O=C(CCCn1c(SCC(=O)Nc2ccccc2Cl)nc2ccccc2c1=O)NCC1CCCO1 (centres undefined)	none
O=C(O)CCC(=O)NNC(=O)CCC1CCCCC1	none
Cc1sc2nc(SCc3ccc(C(=O)O)cc3)n(Cc3ccco3)c(=O)c2c1C	none
O=C(c1cc2cc(Br)ccc2oc1=O)N1CCN(c2ccccn2)CC1	Autofluor counter 16477
CCn1cc([N+](=O)[O-])c(C(=O)Nc2ccc(Cn3nc(C)cc3C)cc2)n1	none
Cc1ccc(SCC(=O)NCCN2C(=O)CSC2=O)c(C)c1	none
CC(=O)c1cccc(NC(=O)CSCc2ccc(Br)cc2)c1	none
CC(NCc1cc(Br)ccc1OCC(N)=O)C12CC3CC(CC(C3)C1)C2 (centres undefined)	Autofluor counter 21485, BoNT F protease inconclusive
Cc1cc(C)c(C#N)c(SCc2ccc(C(=O)O)cc2)n1	Anthrax LF inh2 31.6, BoNT F protease inconclusive
CCN(CC)c1ccc(Nc2nc(N3CCOCC3)c3ccccc3n2)cc1	Autofluor counter 20077
c1ccc2cc(OCCOCCOc3ccc4ccccc4c3)ccc2c1	none
CC1CCCC(C)N1C(=O)COc1ccc([N+](=O)[O-])cc1Cl (centres undefined)	none
CCOC(=O)C1CCN(C(=O)c2ccccc2NC(C)=O)CC1	none
CN(CC(=O)Nn1cnnc1)S(=O)(=O)c1ccc(Br)cc1	BoNT-A LC inh2 inconclusive, Autofluor counter 18838
Cc1ccc(C)c(NC(=O)CSc2nnc(CCCCCNC(=O)OC(C)(C)C)o2)c1	Autofluor counter 26977
COc1ccc(-n2c(C)c(C)n3c4c(=O)n(CCN5CCOCC5)c(=O)n(C)c4nc23)cc1Cl	none (no result: BoNT-A LC inh2, MazF activator, Anthrax LF inh2, Autofluor counter, BoNT F protease)
COC(=O)c1cc(C(=O)c2cccc(Cl)c2Cl)cn1C	Autofluor counter inconclusive
O=C(NC1CCCC1)C1(c2ccccc2)CCN(S(=O)(=O)c2ccccc2)CC1	BoNT-A LC inh2 inconclusive, Autofluor counter 24081
COc1ccc(OCC(O)Cn2c(=N)n(Cc3ccccc3)c3ccccc32)cc1 (centres undefined)	none
Cc1ccc(Nc2ccc(S(=O)(=O)N3CCOCC3)cc2[N+](=O)[O-])cc1C	SSB-PriA inh 69
CCOC(=O)C1=C(C)OC(N)=C(C#N)C1c1cccs1 (centres undefined)	none
O=C(Nc1ccc(Br)cc1F)c1cccc2nc3ccccc3nc12	none (no result: BoNT-A LC inh2, MazF activator, Anthrax LF inh2, Autofluor counter, BoNT F protease)
COc1ccccc1C(=O)NCCCN1CCCC1=O	Autofluor counter 20201
COC(=O)C1CC(OC)CN1C(=O)c1ccc(NC(C)=O)cc1 (centres undefined)	none (no result: BoNT-A LC inh2, MazF activator, Anthrax LF inh2, Autofluor counter, BoNT F protease)
CCOC(=O)CNC(=O)COc1ccc(Cl)cc1Br	Autofluor counter 23269
O=C(O)C1C2C=CC(O2)C1C(=O)Nc1ccc(S(=O)(=O)Nc2ccccc2)cc1 (centres undefined)	Autofluor counter 21995
COc1cc([N+](=O)[O-])ccc1NC(=O)CSc1cccc2cccnc12	none (no result: BoNT-A LC inh2, MazF activator, Anthrax LF inh2, Autofluor counter, BoNT F protease)
COc1cc(OC)nc(NC2OC(=O)c3ccccc32)n1 (centres undefined)	Autofluor counter 16622
CCN(CC)CCCN=C(C)c1c(O)n(C2CCCCC2)c(=O)[nH]c1=O	Autofluor counter 16590
c1ccc(-c2cnc(-c3cccnc3)o2)cc1	none
COc1cccc2cc(C(=O)NCC3CCCO3)c(=O)oc12 (centres undefined)	none
N#Cc1cnc2ccccc2c1Nc1ccc(Br)cc1	none (no result: BoNT-A LC inh2, MazF activator, Anthrax LF inh2, Autofluor counter, BoNT F protease)
O=Nc1c(O)[nH]c2ccc(F)cc12	none
Cc1cc(Br)ccc1NC(=O)CSc1cccc2cccnc12	SSB-PriA inh 82 (no result: BoNT-A LC inh2, MazF activator, Anthrax LF inh2, Autofluor counter, BoNT F protease)
